Reference: the supplement of paper PMC3334620
Over roughly 33,000 sequences, “E-score (-0.5 to 0.5)” has its median near -0.013; the highest 2% begin near 0.3. This excerpt belongs to a sample that is enriched for the highest values.

Target: T1, Msn1 (UniProt P22148)
T1 sequence: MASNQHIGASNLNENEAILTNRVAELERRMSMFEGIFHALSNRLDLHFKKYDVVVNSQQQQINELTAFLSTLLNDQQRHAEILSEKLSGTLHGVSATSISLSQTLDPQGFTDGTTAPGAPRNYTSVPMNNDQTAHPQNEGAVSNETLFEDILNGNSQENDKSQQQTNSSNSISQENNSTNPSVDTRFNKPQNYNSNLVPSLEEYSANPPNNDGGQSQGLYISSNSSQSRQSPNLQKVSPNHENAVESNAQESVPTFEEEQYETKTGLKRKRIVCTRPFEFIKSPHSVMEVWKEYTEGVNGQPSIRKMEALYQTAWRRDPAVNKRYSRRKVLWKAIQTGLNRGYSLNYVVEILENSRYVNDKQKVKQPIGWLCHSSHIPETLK
Experiment: PBM E-score (8-mer binding enrichment) (E-score (-0.5 to 0.5)); higher = stronger / more preferred TF binding
Settings: protein concentration: 200 nM; construct: GST-full length
Procedure: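 Universal 'all 10-mer' protein binding microarrays (Agilent AMADID 015681) probed with GST-tagged S. cerevisiae TFs (full-length or DBD) made by in vitro transcription/translation (PURExpress), about 100-200 nM. Bound TF was detected with fluorescent anti-GST. Each ungapped 8-mer (which stands for itself and its reverse complement) is scored by the PBM enrichment score (E-score), a modified Wilcoxon-Mann-Whitney statistic from -0.5 to +0.5, computed with the Universal PBM Analysis Suite. Scale: above 0.35 generally sequence-specific binding.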

| Sequence | PBM E-score |
| --- | --- |
| GCCTTTCA | -0.179 |
| AGGACCAG | -0.141 |
| CGAGGACA | 0.453 |
| TCTGGACA | 0.381 |
| CTCGCCCC | -0.302 |
| CACATTCC | 0.0503 |
| CCGCTTCC | -0.183 |
| AACAAGAC | 0.135 |
| ATCCTTAA | -0.126 |
| AACAAACA | 0.133 |
| TAAAGATA | 0.0041 |
| GGGGACAC | 0.28 |
| ATACAAAG | 0.254 |
| CCCTTCGG | -0.0863 |
| GTGGACTA | 0.144 |
| CTAGACAA | 0.305 |
| CTATTTCC | 0.063 |
| CGAATAAC | 0.0021 |
| ATTATAAG | 0.103 |
| AAATGTCG | 0.412 |
| ACCAGCCG | -0.0866 |
| GATTGTGA | 0.0853 |
| GCCCGTTA | -0.266 |
| CCAGGACC | -0.105 |
| CCATATTA | 0.21 |

| Sequence | PBM E-score |
| --- | --- |
| CTTTGTCC | 0.485 |
| CGACAAGA | 0.121 |
| AAAGACAA | 0.418 |
| CGAGCTAG | -0.0663 |
| AATGTCCG | 0.481 |
| CGGCGACA | 0.0783 |
| ATGTGACA | 0.305 |
| AATGTCGT | 0.442 |
| AGCACACG | -0.0792 |
| AAAAGTAT | 0.17 |
| AGTGGACC | -0.0955 |
| GCCCAGAA | 0.0114 |
| CCAGACAA | 0.258 |
| TGAGACAA | 0.397 |
| AGTCGGAG | -0.189 |
| CGAGCTAA | -0.0305 |
| TCTAAAGA | 0.205 |
| AATTAGTG | 0.33 |
| CGAGTGGC | -0.181 |
| CATTATGC | -0.00798 |
| ATAAAATG | 0.341 |
| CGTTACTC | -0.115 |
| TATGTCGA | 0.289 |
| GACCATGC | 0.0413 |
| GCTGGACA | 0.276 |

| Sequence | PBM E-score |
| --- | --- |
| CGAAACCG | 0.0338 |
| GAATGTGC | -0.148 |
| AGCCTCCG | -0.213 |
| GTGTCGTA | 0.228 |
| CGACTTCA | 0.0948 |
| AACATAGC | 0.13 |
| AATTGTTC | 0.245 |
| CCAACGGA | -0.08 |
| AAAAATGG | 0.311 |
| AATGTATA | 0.323 |
| TCAGGACA | 0.461 |
| CGATGTTC | -0.0457 |
| AGTGTCCC | 0.375 |
| ACCTCGAG | -0.0305 |
| CACATACA | 0.0971 |
| GCTAGACA | 0.212 |
| CGGACGAA | 0.337 |
| AGCGGCAG | -0.149 |
| CATAAAAA | 0.181 |
| AAGCTAAA | 0.12 |
| CTTGTCCC | 0.47 |
| CAAAAGTC | 0.282 |
| AGTATGTA | -0.0186 |
| CTGTCTAC | -0.0627 |
| CCACAAGC | -0.0513 |

| Sequence | PBM E-score |
| --- | --- |
| ATCACGGA | 0.136 |
| AGTGTCGG | 0.202 |
| ATGTACCC | 0.115 |
| GAAATGAC | 0.216 |
| TACTAATA | 0.0704 |
| CATTACGG | 0.0771 |
| TAAGTCCA | 0.26 |
| TGGTACAA | 0.386 |
| CTAAGCCC | -0.154 |
| CAATAAGC | 0.00863 |
| TAAAGACA | 0.356 |
| GCATTTAA | 0.0963 |
| TAAGATAA | 0.0274 |
| GGATGGAC | 0.178 |
| TCAGTTCA | -0.039 |
| CGCAAAGC | 0.0415 |
| AATAGCTG | -0.128 |
| AATACCTG | -0.0275 |
| ACCGCGTG | -0.118 |
| GCGATGAC | 0.0728 |
| ACGGACAC | 0.344 |
| ATGTCCCA | 0.485 |
| GCTTGAAC | 0.187 |
| TCCTTAGA | 0.117 |
| ATGGAAAT | 0.0754 |

| Sequence | PBM E-score |
| --- | --- |
| CTCAGGAC | 0.243 |
| ACTTGCCT | -0.136 |
| ATAACAAT | 0.00977 |
| CACAAGAC | -0.118 |
| AATTGGAT | 0.157 |
| CGTTCGCC | -0.0525 |
| TCCGGAAA | 0.248 |
| TTGTACAA | 0.337 |
| TCTGACAA | 0.198 |
| CATTGCGA | -0.0316 |
| GTGACACA | 0.286 |
| GTCCAAAA | 0.318 |
| ACATTTCG | 0.241 |
| CCGTGAAC | 0.0411 |
| GCTTTTCC | -0.0951 |
| ATCTTGAG | 0.0323 |
| ACACAGGT | 0.0743 |
| AGACATCC | 0.328 |
| CTTGTTAA | -0.0116 |
| GATTGTAA | 0.0176 |
| AAATGTTA | 0.165 |
| AGGGAGGG | -0.283 |
| AACGGATA | 0.18 |
| AGCGGACA | 0.359 |
| GACATATC | 0.451 |

| Sequence | PBM E-score |
| --- | --- |
| GTCTCAGA | 0.0346 |
| CCAAAGTA | -0.0844 |
| CACTTCCA | -0.0388 |
| GCGTGTAC | 0.203 |
| CTGTCCGA | 0.275 |
| AGAGTCCG | 0.0522 |
| CCGTGTCG | 0.00655 |
| CAGACACG | 0.147 |
| AAATTTAA | 0.238 |
| CGAATGTC | 0.386 |
| AGCACATG | -0.0192 |
| ATGTCAAA | 0.323 |
| ATTGGTAA | 0.00511 |
| ATCGGACG | 0.00151 |
| TATAGACA | 0.405 |
| CAATGTAC | 0.195 |
| CGGCCCAG | -0.186 |
| ACGTGCTA | -0.167 |
| CCCTAGCA | -0.119 |
| ATGTGCTC | 0.0447 |
| TGTATCAA | 0.325 |
| AAGACATC | 0.281 |
| ACTTTGTG | 0.0353 |
| AGAGCGAA | -0.00578 |
| CCGGGATA | 0.101 |

| Sequence | PBM E-score |
| --- | --- |
| AGACAGAC | 0.279 |
| CTTATGTC | 0.374 |
| CCGATTGC | 0.104 |
| AGTCAGAA | -0.0729 |
| ACACGGAC | 0.32 |
| ATGCGTGA | 0.167 |
| CCAATAGC | -0.0522 |
| ATCTTGCA | 0.0688 |
| AGACATCT | 0.29 |
| GGCTGGAC | -0.135 |
| CCGGTACA | 0.319 |
| TATGACCA | 0.0481 |
| CGTGTCTC | 0.26 |
| GCCGACCA | 0.0498 |
| CCGTCCTA | -0.0332 |
| GCCTTTCC | -0.0629 |
| GTCCCACA | 0.319 |
| ATTTGCCC | 0.0584 |
| TGTCCAAA | 0.473 |
| AATTAATA | 0.352 |
| AATGGTTG | -0.0125 |
| TAGGCCTA | -0.0564 |
